Inconclusive results are not listed. Where a call stands in place of a potency, no number is given. Calls of active or inactive are those of the source. Calls come from the whole dose curve; as a rule, active = well fitted cell-killing curve with a large enough effect in the repeat runs; inconclusive = weak or mixed curves, or effect the other way; inactive = flat fitted curve, though single readings scatter.
Assay: qHTS assay to identify small molecule antagonists of the constitutive androstane receptor (CAR) signaling pathway - cell viability counter screen (AID 1224837); note: nearly all actives have a fitted effect of over 45% in size
Conditions: HepG2-CYP2B6-hCAR viability, CellTiter-Fluor, 23 h, co-treated with 50 nM CITCO; series mostly up to 92.4 µM
Description: National Center for Advancing Translational Sciences [NCATS]
NIH Chemical Genomics Center [NCGC]
U.S. Environmental Protection Agency [EPA]
National Institutes of Environmental Health Sciences [NIEHS]
National Toxicology Program [NTP]
U.S. Food and Drug Administration [FDA]
The constitutive androstane receptor (CAR) is a nuclear receptor which regulates multiple drug metabolizing enzymes (DMEs) and transporters. Activating CAR will generally increase the transcription and subsequent translation of CYP2B6 and CYP3A4. These two DMEs represent about 50% of the drug metabolizing potential in the body. When CAR is deactivated, the metabolizing potential in the body will decrease, subsequently increasing the toxicity in the body or lowering the therapeutic potential of a pro-drug. Recently, there have also been studies performed indicating CARs role in energy metabolism and cancer therapy. Therefore, inhibiting CARs activity could have a potential effect on diabetes and cancer. Identifying environmental toxins and compounds which modulate CAR, through the use of the Tox21 10K compound collection, will be an important step in determining the toxicity and potential therapeutic effects these factors will have on the human body. To differentiate true CAR antagonists from cytotoxic substances, the assay is multiplexed with a cell viability assay.
Tox21 Assay Protocol Summary:
A double-stable (hCAR and CYP2B6-2.2kb) transfected cell line, derived from human hepatoma (HepG2) cells, was utilized for the duration of the quantitative high-throughput screens. The HepG2-CYP2B6-hCAR cells were dispensed at 2500 cells/4 uL/well in 1536-well white solid bottom plates using a Multidrop Combi. After the assay plates were incubated at 37 C/5% CO2 for 4 hrs, 23 nL of compounds at 15 concentrations (from 5-48 columns) or positive control (from 1 to 4 columns) were transferred to the assay plates using a Pintool station. One uL of CITCO (final concentration = 50 nM) was added, using a Flying Reagent Dispenser, inside each well. After a 23 hr incubation period at 37 C/5% CO2, 1 uL of CellTiter-Fluor reagent was added into each well of the assay plates using a Flying Reagent Dispenser. The fluorescence intensity in the plates was then measured using a ViewLux plate reader.
Potency is the fitted concentration of half-maximal effect.

SMILES | Potency
O=C1c2ccccc2C(=O)c2c(Cl)cccc21 | inactive
N#CCCOCCC#N | inactive
CC(C)c1ccc2sc3ccccc3c(=O)c2c1 | inactive
Cc1cccc(C)c1C | inactive
[Cl][Dy]([Cl])[Cl] | inactive
CCOc1nc(F)cc2nc(S(=O)(=O)Nc3c(Cl)cccc3C(=O)OC)nn12 | inactive
Cc1cccc2c1ccc1ccccc12 | inactive
COc1c(Br)cc(Br)c(C)c1Br | inactive
Cc1cc(C)c(O)c(C(C)(C)C)c1 | inactive
CN[C@H]1CC[C@@H](c2ccc(Cl)c(Cl)c2)c2ccc(S(N)(=O)=O)cc21 | 61.1 µM (active)
O=[N+]([O-])c1ccc(CO)cc1 | inactive
COc1cc(OC)nc(NC(=O)NS(=O)(=O)Nc2ccccc2C(=O)N(C)C)n1 | inactive
Cc1ccc2n[nH]nc2c1 | inactive
CCCCCN=C(N)N/N=C/c1c[nH]c2ccc(OC)cc12 | 18.8 µM (active)
O=C1OC(=O)c2cc(-c3ccc4c(c3)C(=O)OC4=O)ccc21 | inactive
CCCC(C)C=O (stereo not given) | inactive
O=C1CCC(=O)N1 | inactive
CC(Cc1ccc(O)c(O)c1)C(C)Cc1ccc(O)c(O)c1 (stereo not given) | inactive
Nc1cc([N+](=O)[O-])ccc1Cl | inactive
CC/C(=C(/c1ccc(O)cc1)c1ccc(OCCN(C)C)cc1)c1ccccc1 | 32 µM (active)

SMILES | Potency
Cc1ccc(C=O)cc1 | inactive
c1ccc(-c2nc3ccccc3[nH]2)cc1 | inactive
CCCCCCCCCC[N+](C)(CCCCCCCCCC)CCC[Si](OC)(OC)OC | inactive
CC1=CC[C@@H](C(C)(C)O)CC1 | inactive
CC1CCC(C(C)(C)O)CC1 (stereo not given) | inactive
CC1=C(/C=C/C(C)=C/C=C/C(C)=C\C(=O)O)C(C)(C)CCC1 | inactive
C=Cc1ccc(O)c(OC)c1 | inactive
CN1CCN(CCCN2c3ccccc3Sc3ccc(C(F)(F)F)cc32)CC1 | inactive
COc1cc([C@@H]2c3cc4c(cc3[C@@H](O[C@@H]3O[C@@H]5CO[C@@H](C)O[C@H]5[C@H](O)[C@H]3O)[C@H]3COC(=O)[C@H]23)OCO4)cc(OC)c1O | inactive
COc1cc(/C=C/C(=O)CC(=O)/C=C/c2ccc(O)c(OC)c2)ccc1O | 24.5 µM (active)
C=COCCCC | inactive
CC(C)=NNC(N)=S | inactive
CCc1c(C)cc(N)c(CC)c1N | inactive
NC(=O)c1ccccc1Cl | inactive
[Cl][Eu]([Cl])[Cl] | inactive
O=C(NCc1ncc(C(F)(F)F)cc1Cl)c1c(Cl)cccc1Cl | inactive
O=C1C=CC(=O)N1c1cccc(N2C(=O)C=CC2=O)c1 | 61.1 µM (active)
CCCCCCCCCCCC(=O)Cl | inactive
SC1CCCCC1 | inactive
CN1CC[C@H](c2c(O)cc(O)c3c(=O)cc(-c4ccccc4Cl)oc23)[C@H](O)C1 | 0.0944 µM (active)
